# Screens: PubChem BioAssay, several laboratories
# BaF3 tox: reduces parental Ba/F3 cell viability, JAK2V617F counter-screen; 220,000 compounds, 1.1% hits; AID 1486; inhibition, % at 5.6 µM; CellTiter-Glo ATP luminescence;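 active = inhibition above a per-campaign cutoff, the mean inhibition of all tested compounds plus 3 SD, cut at about 27% in these data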;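 note: 0% = DMSO wells and 100% = JAK Inhibitor I control wells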
# APP 5UTR inh: APP translation inhibition | SH-SY5Y APP 5'UTR-luciferase reporter, luminescence | inhibition, % at 2 µM | 190,000 compounds, 0.82% hits | AID 1285;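 active = inhibition above a set limit, derived from the sample mean plus 3 SD, cut at about 45% in these data; inconclusive = one replicate passes the limit while the other fails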
# aSyn 5UTR inh: 5' untranslated region of α-synuclein, MLPCN primary screen. alpha-synuclein 5'UTR reporter, inhibitor activity. inhibition, % (tested at 7.5 µM). 300,000 compounds, 0.82% hits; in the data active = inhibition above about 60%; inconclusive = no clear call, values can overlap the other calls;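 note: H4 neuroglioblastoma cells stably carrying SNCA 5'UTR luciferase fusion; 0% = DMSO wells and 100% = positive control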
# KLF5 inhibitor: inhibitors of KLF5 expression; 290,000 compounds, 0.23% hits; inhibition, % at 5 µM; DLD-1 KLF5 promoter-luciferase reporter, luminescence;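 active = inhibition above a per-plate limit of that plate's mean compound inhibition plus 3 SD, cut at about 60% in these data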;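 note: 0% = DMSO wells and 100% = LY294002 at 200 µM; higher means less KLF5 promoter-driven luciferase light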
# IEC-6 tox-1: kills IEC-6 intestinal cells in KLF5 counter-screen | 290,000 compounds, 0.78% hits | IEC-6 cytotoxicity, luminescence viability | inhibition, % at 5 µM | AID 1825;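 note: 0% = plate median of test compound wells and 100% = cytotoxic reference compound wells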
# Ba/F3 V617F tox: lowers viability of Ba/F3 cells expressing EpoR and JAK2V617F | AID 1446 | ATP luminescence | inhibition, % at 5.6 µM | 220,000 compounds, 1.1% hits;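 active = inhibition above the campaign mean plus 3 SD over all tested compounds, cut at about 24% in these data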;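 note: cytokine-independent growth of Ba/F3 cells driven by EpoR plus mutant JAK2; 0% = DMSO-treated cells and 100% = JAK inhibitor I control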
# BaF3 parental 2: reduces parental Ba/F3 viability, JAK2V617F counter-screen; shares compounds with Ba/F3 V617F tox; CellTiter-Glo luminescence; cells kept alive by added IL-3; inhibition, % at 5.6 µM; 580 compounds, 31% hits; AID 1520;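 active = cell growth inhibition above the hit limit set in the earlier mutant JAK2 cell screen, cut at about 27% in these data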;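 note: plate controls were DMSO-treated cells for no effect and JAK Inhibitor I control wells for full effect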
# JAK2V617F conf: Ba/F3 EpoR-JAK2V617F viability loss, confirmation; shares compounds with Ba/F3 V617F tox; CellTiter-Glo luminescence; inhibition, % at 5.6 µM; 580 compounds, 66% hits;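 active = mean inhibition above the hit cutoff derived in the earlier primary screen, cut at about 25% in these data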;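 note: 0% = DMSO-treated cells and 100% = JAK inhibitor I control wells; higher means lower luminescence from reduced cell ATP and viability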
# KLF5 confirm: confirmation of KLF5 inhibitors; shares compounds with KLF5 inhibitor; DLD-1 KLF5 promoter firefly luciferase reporter, luminescence; 610 compounds, 79% hits; inhibition, % at 4 µM;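 active = inhibition above a set limit taken from the earlier primary screen, cut at about 63% in these data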;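 note: 0% = DMSO wells and 100% = LY294002 at 200 µM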
# IEC-6 tox-2: counter-screen for KLF5 inhibitors: cytotoxicity in rat IEC-6 cells; shares compounds with KLF5 inhibitor; IEC-6 rat intestinal cells, viability luminescence; inhibition, % at 4 µM; 610 compounds, 56% hits; in the data active = inhibition above about 23%;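 note: cells exposed to compounds for 48 hours before viability read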
# IEC-6 tox confirm: IEC-6 cytotoxicity, confirmation assay; shares compounds with IEC-6 tox-1; IEC-6 rat intestinal epithelial viability, luminescence; inhibition, % at 5 µM; 1,900 compounds, 63% hits; AID 1907;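 note: 0% = vehicle and 100% = reference cytotoxic drug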
# * hit, by the source's call; i = inactive; ? = inconclusive; nt = no result shown. Hits are enriched below; roughly 2.1% of the tested compounds scored in any of these assays. Cut-off read from the data, not from the text of the source, unless noted: active = inhibition above about 22%; inactive = the rest.
SMILES,BaF3 tox,APP 5UTR inh,aSyn 5UTR inh,KLF5 inhibitor,IEC-6 tox-1,Ba/F3 V617F tox,BaF3 parental 2,JAK2V617F conf,IEC-6 tox confirm,others
O=S(=O)(CCSc1nc2ccccc2o1)c1nc2ccccc2s1,25.6,12.7,-28.1,13.0,0.4,82.9*,29.3*,98.8*,nt,
COc1ccc(N/N=C/c2c(C(=O)O)ccc3ccccc23)cc1,40.0*,nt,55.8,72.8*,41.4*,35.1*,nt,nt,35.8*,KLF5 confirm=91.5*;IEC-6 tox-2=7.4
Cc1cccc(OCC(O)Cn2c(=N)n(Cc3ccccc3)c3ccccc32)c1 (configuration not stated),5.5,nt,8.8,-32.4,5.3,25.8*,2.8,31.7*,nt,
C(=N\Nc1nc2ccccc2[nH]1)/c1ccccn1,25.9,-71.5,111.7*,86.1*,9.2,31.4*,24.2,36.4*,nt,KLF5 confirm=70.0*;IEC-6 tox-2=46.3*
Cc1nn2c(NCc3ccccn3)c3c(nc2c1-c1ccccc1)CCC3,10.7,nt,4.8,27.0,94.9*,48.3*,9.9,58.9*,15.3,
Clc1ccc(C2Nc3cccc4cccc(c34)N2)cc1Cl,nt,nt,10.5,19.1,-2.4,nt,nt,nt,nt,
Cc1ccc(C(=O)N/N=C/c2ccc(-c3cccc(C(F)(F)F)c3)o2)cn1,-1.6,nt,65.2*,35.3,28.0*,39.0*,57.8*,91.3*,37.3*,
CCOCCCNC(=O)/C(C#N)=C/c1cc(Br)c(O)c(Br)c1,10.1,nt,-68.6,39.5,23.5*,64.4*,13.9,55.0*,10.5,
COc1ccc(NC(=O)/C(Cl)=C(/Cl)S(=O)(=O)Cc2ccc(C)cc2)cn1,4.9,86.0*,7.3,27.6,22.6*,33.3*,88.5*,98.5*,43.2*,
NS(=O)(=O)c1ccc(NC(=O)COC(=O)C2CC(=O)N(Cc3ccccc3)C2)cc1 (configuration not stated),1.2,-8.1,1.1,-10.4,1.1,1.9,nt,nt,nt,
COc1ccc(OC)c2c1C(=O)C(Cl)=C(Cl)C2=O,-4.5,nt,-88.8,7.5,86.4*,66.0*,83.8*,92.0*,63.0*,
COc1ccc(NC(=O)CCC(=O)N2CCCC2)c([N+](=O)[O-])c1,nt,nt,-0.6,-13.2,-0.5,nt,nt,nt,nt,
COc1cccc(/C=N/Nc2ncnc3scc(-c4ccccc4)c23)c1O,26.3,89.4*,?,79.8*,-1.1,40.6*,92.4*,97.7*,nt,
c1ccc(NC2=NCCN2CCC2CCCC2)cc1,nt,nt,-19.3,7.0,0.4,nt,nt,nt,nt,
CCSc1nnc(-c2ccc(S(=O)(=O)N3CCOCC3)cc2)n1C,nt,nt,9.6,2.7,8.5,nt,nt,nt,nt,
COc1ccc(N2C(=O)c3ccccc3NC2c2ccccc2O)cc1 (configuration not stated),nt,nt,-46.7,-102.1,7.4,nt,nt,nt,nt,
O=S(=O)(c1ccc(Cl)cc1)N1c2ccccc2Oc2nc3ccccc3nc21,5.4,-14.9,-96.4,-12.0,-1.7,0.8,nt,nt,nt,
CCN1C/C(=C/c2ccc(OC)c(O)c2)C(=O)/C(=C/c2ccc(OC)c(O)c2)C1,-4.5,87.9*,116.0*,26.5,31.6*,52.0*,12.5,98.0*,42.3*,
COc1ccc(C2CC(c3ccc(Cl)cc3)=NN2C(C)=O)cc1 (configuration not stated),nt,nt,-115.9,-88.4,3.7,nt,nt,nt,nt,
Oc1ccc(Br)cc1/C=N/Nc1nc(N2CCCCC2)nc(N2CCOCC2)n1,-4.8,3.1,-24.8,10.2,-1.0,-2.4,nt,nt,nt,
CCc1ccc(/C=N/NC(=O)c2cc(C3CC3)nc3ccccc23)s1,21.9,44.0,15.2,26.9,34.2*,42.4*,62.9*,94.8*,54.4*,
COc1cc(C)c(C(C)C)cc1S(=O)(=O)n1cnc(C)c1,16.3,-11.8,64.3*,37.0,36.4*,63.0*,61.4*,92.4*,51.4*,
CN(C)S(=O)(=O)c1cccc(NC(=S)N/N=C/c2cc(Br)ccc2O)c1,26.3,nt,69.4*,64.3*,-2.2,59.1*,95.5*,84.5*,nt,KLF5 confirm=76.9*;IEC-6 tox-2=22.8*
N#Cc1ncc(-c2ccc3c(c2)OCCOCCOCCOCCOCCO3)nc1C#N,-2.5,21.1,16.4,33.2,32.3*,33.8*,-3.4,42.6*,12.4,
COc1ccc(OCCCC(=O)Nc2cccc(C(C)=O)c2)cc1,-0.6,7.1,2.3,-20.3,89.1*,73.0*,-6.0,-4.0,-9.6,
SMILES,BaF3 tox,APP 5UTR inh,aSyn 5UTR inh,KLF5 inhibitor,IEC-6 tox-1,Ba/F3 V617F tox,BaF3 parental 2,JAK2V617F conf,IEC-6 tox confirm,others
COC(=O)c1cc(C(=O)N2CCN(c3cccc(Cl)c3)CC2)cc([N+](=O)[O-])c1,71.5*,92.3*,37.5,69.6*,79.4*,72.7*,nt,nt,53.0*,KLF5 confirm=75.9*;IEC-6 tox-2=55.8*
COc1cc(/C=N/NC(=O)c2ccncc2)ccc1OC(=O)c1cc(OC)c(OC)c(OC)c1,nt,nt,-2.1,-21.6,-4.8,nt,nt,nt,nt,
O=C(CCl)N=c1sccn1Cc1cccc2ccccc12,5.1,12.8,2.0,-15.1,91.6*,102.3*,24.3,99.2*,17.3,
Cc1ccccc1-n1c(Cn2c(=O)sc3ccccc32)nnc1SCC(=O)NCC1CCCO1 (configuration not stated),4.0,6.1,nt,-38.2,0.2,-2.2,nt,nt,nt,
Cc1ccc(OCCN2C(=O)C(=O)c3cc(C)ccc32)cc1,7.1,84.3*,-15.1,-31.6,90.6*,24.8*,57.4*,99.5*,46.4*,
COc1cc(-c2csc(NC3CCCCC3)n2)cc(OC)c1OC,nt,nt,2.7,-35.6,-8.2,nt,nt,nt,nt,
CCCCCN1C=CC(=C2C(=O)c3ccccc3C2=O)C=C1,24.2,54.3*,112.9*,95.1*,18.8,24.2*,34.4*,44.8*,nt,KLF5 confirm=96.8*;IEC-6 tox-2=11.6
CCN(CC)S(=O)(=O)c1ccc(N/N=C/c2ccc(O)cc2O)nc1,6.4,80.9*,90.0*,71.9*,16.5,49.8*,83.3*,92.6*,nt,KLF5 confirm=80.8*;IEC-6 tox-2=8.5
CCOn1c(-n2nc(C)cc2C)nc2ccccc2c1=O,-0.2,3.9,-19.9,-9.1,-1.4,-4.1,nt,nt,nt,
Cc1nc2ccc(NC(=O)CCC3CCCC3)cc2s1,nt,nt,-143.5,-86.9,-5.5,nt,nt,nt,nt,
NC(=O)c1cc2c3ccccc3ccn2c1-c1ccccc1,-4.7,nt,113.0*,-12.5,37.8*,69.9*,62.5*,95.0*,60.9*,
CCOC(=O)C(C)Oc1cccc2c(=O)n(CC(=O)NCc3ccccc3)ccc12 (configuration not stated),76.2*,nt,72.6*,63.1*,81.5*,72.8*,nt,nt,58.1*,KLF5 confirm=83.6*;IEC-6 tox-2=57.5*
CCCCn1c(N)c(N(CC)C(=O)C2=COCCO2)c(=O)[nH]c1=O,nt,nt,6.6,nt,nt,nt,nt,nt,nt,
COc1ccccc1C(=O)NCCC(=O)N1CCN(c2cccc(C(F)(F)F)c2)CC1,nt,nt,-8.3,nt,nt,nt,nt,nt,nt,
Cc1cc(N2CCN(Cc3nc(-c4ccc(Cl)cc4)oc3C)CC2)cc(C)n1,-5.1,nt,-4.8,-13.0,9.9,4.1,nt,nt,nt,
